Measured values as given in the supplement of paper PMC10849652.
The full data set covers some 7,900 targets. This sample favours those with a hit. About 0.6% of all pairs of compound and target were hits.

How the values were obtained:
Experiment in all cases: log2 fold change, soluble protein after heating vs DMSO (PISA); higher = thermal stabilisation; K562 cells, 10 uM, 30 min; active = over 0.2 and 3.5 SD of the protein, either way, in both replicates (recomputed)
[1] = compound: C1=CC=C(C=C1)[C@H](COC2=CC3=C(C=C2)NC(=O)N3)NC(=O)C4=CC=CN(C4=O)CC5=CC(=C(C=C5)F)F
Method in brief: (§1)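 Soluble protein was quantified by TMTpro 16plex LC-MS/MS after channel sums were equalised. It was obtained as the supernatant after 21,000xg for 90 min from pooled aliquots of K562 cells (2×10^6 cells/mL, 10 μM compound, 30 min) heated for 3 min across 48°C-58°C and extracted in PBS with 0.5% NP-40 at 4°C. Thermal stability values are relative to control samples and come from duplicates. They are given as log2 fold changes.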

[2] = compound: CC1=C(SC2=C1C(=N[C@H](C3=NN=C(N32)C)CC(=O)N)C4=CC=C(C=C4)Cl)C
Method in brief: as §1

[3] = compound: CC1=C2C(=CC=C1)N=C(N(C2=O)C3=CC=CC=C3C)CN4C=NC5=C(N=CN=C54)N
Method in brief: as §1

[4] = compound: Cc1sc2c(c1C)C(c1ccc(Cl)cc1)=N[C@@H](CC(=O)OC(C)(C)C)c1nnc(C)n1-2
Method in brief: as §1

[5] = compound: c1ccc([C@@H]2C[C@H]2NC2CCNCC2)cc1
Method in brief: as §1

Measured: log2 fold change

C4orf33 (UniProt Q8N1A6)
UniProt Q8N1A6, sequence (Q8N1A6 whole entry, looked up): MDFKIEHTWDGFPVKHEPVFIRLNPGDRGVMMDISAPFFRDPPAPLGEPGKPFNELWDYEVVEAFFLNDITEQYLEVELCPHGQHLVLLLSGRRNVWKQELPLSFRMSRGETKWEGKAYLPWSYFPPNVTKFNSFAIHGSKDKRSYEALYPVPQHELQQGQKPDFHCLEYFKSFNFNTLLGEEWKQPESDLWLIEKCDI
inactive: [1] -0.041 | [2] 0.176 | [3] 0.066 | [4] 0.024 | [5] -0.003

CHP1 (UniProt Q99653)
UniProt Q99653, sequence (Q99653 whole entry, looked up): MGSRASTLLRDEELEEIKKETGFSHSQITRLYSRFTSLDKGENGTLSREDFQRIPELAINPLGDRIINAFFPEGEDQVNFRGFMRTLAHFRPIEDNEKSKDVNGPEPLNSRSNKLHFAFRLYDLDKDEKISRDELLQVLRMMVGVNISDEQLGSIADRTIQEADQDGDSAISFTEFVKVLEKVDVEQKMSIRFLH
inactive: [1] 0.022 | [2] 0.016 | [3] -0.058 | [4] -0.057 | [5] -0.015

CHAMP1 (UniProt Q96JM3)
UniProt Q96JM3, sequence (Q96JM3 whole entry, looked up): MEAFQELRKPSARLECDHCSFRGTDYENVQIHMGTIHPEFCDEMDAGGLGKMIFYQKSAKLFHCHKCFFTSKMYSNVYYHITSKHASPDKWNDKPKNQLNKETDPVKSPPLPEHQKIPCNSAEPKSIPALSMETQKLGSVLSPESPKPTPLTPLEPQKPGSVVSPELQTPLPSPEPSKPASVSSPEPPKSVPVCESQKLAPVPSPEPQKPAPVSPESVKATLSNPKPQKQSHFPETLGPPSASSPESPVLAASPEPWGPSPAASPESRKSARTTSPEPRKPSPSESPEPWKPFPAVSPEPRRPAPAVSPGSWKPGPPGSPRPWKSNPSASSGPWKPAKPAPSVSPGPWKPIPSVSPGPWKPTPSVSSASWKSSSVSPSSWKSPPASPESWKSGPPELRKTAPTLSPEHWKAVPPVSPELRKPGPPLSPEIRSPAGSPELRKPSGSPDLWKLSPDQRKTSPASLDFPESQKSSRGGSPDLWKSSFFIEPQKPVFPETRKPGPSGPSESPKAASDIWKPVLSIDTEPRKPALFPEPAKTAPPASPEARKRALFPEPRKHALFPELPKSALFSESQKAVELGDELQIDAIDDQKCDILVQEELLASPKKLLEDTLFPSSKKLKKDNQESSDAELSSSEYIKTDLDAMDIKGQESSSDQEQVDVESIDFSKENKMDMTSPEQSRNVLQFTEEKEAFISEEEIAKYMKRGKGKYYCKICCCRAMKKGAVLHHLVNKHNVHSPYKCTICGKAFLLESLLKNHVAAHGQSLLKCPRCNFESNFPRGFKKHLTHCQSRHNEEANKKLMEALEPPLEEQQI
inactive: [1] -0.073 | [2] 0.044 | [3] 0.022 | [4] -0.051 | [5] -0.006

CLINT1 isoform 3 (UniProt Q14677)
UniProt Q14677, sequence (Q14677 whole entry, looked up): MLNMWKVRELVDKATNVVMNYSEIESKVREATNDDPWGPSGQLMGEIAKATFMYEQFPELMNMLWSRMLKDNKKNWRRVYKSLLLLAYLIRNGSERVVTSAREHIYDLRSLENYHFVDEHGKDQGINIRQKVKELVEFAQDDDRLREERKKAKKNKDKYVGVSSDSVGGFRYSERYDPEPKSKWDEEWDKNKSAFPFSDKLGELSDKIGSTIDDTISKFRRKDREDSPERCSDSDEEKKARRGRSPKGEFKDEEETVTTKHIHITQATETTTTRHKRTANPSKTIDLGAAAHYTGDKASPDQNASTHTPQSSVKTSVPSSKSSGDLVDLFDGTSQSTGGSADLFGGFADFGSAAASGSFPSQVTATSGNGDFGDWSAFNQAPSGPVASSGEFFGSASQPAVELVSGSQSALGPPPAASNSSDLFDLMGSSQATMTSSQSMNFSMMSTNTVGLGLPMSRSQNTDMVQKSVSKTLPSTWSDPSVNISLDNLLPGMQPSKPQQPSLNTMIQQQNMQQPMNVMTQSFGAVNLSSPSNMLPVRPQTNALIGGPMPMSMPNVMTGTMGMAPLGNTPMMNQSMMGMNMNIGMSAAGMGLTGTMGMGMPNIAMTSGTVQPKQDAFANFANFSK
inactive: [1] 0.053 | [2] -0.039 | [3] -0.01 | [4] 0.046 | [5] 0.044

CA8 (UniProt P35219)
UniProt P35219, sequence (P35219 whole entry, looked up): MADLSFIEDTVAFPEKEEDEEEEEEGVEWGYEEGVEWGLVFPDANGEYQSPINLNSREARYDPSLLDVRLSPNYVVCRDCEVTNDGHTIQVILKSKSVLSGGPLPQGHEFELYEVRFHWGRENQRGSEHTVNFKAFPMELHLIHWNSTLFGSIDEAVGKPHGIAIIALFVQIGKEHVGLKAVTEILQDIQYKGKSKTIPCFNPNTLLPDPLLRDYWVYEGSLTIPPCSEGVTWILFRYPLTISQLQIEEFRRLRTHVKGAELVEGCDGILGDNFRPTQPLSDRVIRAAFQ
inactive: [1] 0.006 | [2] 0.059 | [3] 0.052 | [4] 0.025 | [5] -0.045

CRLF3 (UniProt Q8IUI8)
UniProt Q8IUI8, sequence (Q8IUI8 whole entry, looked up): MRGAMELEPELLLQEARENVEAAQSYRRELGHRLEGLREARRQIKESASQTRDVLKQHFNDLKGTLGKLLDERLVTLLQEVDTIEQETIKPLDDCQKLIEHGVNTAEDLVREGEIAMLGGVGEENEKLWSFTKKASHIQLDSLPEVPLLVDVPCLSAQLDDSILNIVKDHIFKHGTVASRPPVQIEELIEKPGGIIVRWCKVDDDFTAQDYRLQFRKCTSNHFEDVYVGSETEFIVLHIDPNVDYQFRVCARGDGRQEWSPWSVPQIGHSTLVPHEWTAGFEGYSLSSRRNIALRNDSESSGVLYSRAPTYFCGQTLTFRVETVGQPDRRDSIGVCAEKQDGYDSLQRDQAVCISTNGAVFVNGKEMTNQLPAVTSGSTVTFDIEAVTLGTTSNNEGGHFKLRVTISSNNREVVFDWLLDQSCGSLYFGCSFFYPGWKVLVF
inactive: [1] -0.03 | [2] 0.045 | [3] 0.087 | [4] 0.088 | [5] -0.036

CLN8 (UniProt Q9UBY8)
UniProt Q9UBY8, sequence (Q9UBY8 whole entry, looked up): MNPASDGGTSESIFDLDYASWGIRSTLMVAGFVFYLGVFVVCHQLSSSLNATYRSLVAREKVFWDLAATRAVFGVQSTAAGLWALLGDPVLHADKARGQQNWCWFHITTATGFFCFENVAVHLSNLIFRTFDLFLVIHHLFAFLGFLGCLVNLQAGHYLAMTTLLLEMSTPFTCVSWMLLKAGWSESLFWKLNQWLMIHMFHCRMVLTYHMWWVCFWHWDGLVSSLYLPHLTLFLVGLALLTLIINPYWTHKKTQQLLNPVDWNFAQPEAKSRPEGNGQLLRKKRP
inactive: [1] 0.121 | [2] 0.042 | [3] -0.067 | [4] 0.043 | [5] -0.057

COMMD2 (UniProt Q86X83)
UniProt Q86X83, sequence (Q86X83 whole entry, looked up): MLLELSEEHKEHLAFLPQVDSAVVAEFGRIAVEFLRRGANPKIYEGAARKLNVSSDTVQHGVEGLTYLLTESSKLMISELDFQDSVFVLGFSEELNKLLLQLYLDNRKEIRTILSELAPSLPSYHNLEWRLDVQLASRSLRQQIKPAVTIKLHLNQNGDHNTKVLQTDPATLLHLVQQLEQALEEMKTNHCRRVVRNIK
inactive: [1] -0.029 | [2] 0.053 | [3] 0 | [4] -0.199 | [5] 0.04

CCNB1 (UniProt P14635)
UniProt P14635, sequence (P14635 whole entry, looked up): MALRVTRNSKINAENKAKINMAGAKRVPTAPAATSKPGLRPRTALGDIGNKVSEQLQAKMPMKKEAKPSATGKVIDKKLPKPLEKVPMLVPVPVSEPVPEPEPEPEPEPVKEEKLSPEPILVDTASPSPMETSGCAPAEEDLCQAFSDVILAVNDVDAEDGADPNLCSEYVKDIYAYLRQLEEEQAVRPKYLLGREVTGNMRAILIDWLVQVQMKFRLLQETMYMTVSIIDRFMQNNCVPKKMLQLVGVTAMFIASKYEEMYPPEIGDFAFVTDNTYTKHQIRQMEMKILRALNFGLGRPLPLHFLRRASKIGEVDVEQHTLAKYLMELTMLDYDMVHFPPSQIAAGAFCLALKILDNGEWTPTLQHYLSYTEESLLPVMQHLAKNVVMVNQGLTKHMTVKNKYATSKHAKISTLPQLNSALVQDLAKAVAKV
inactive: [1] -0.004 | [2] 0.036 | [3] 0.015 | [4] -0.007 | [5] 0.026

CBX1 (UniProt P83916)
UniProt P83916, sequence (P83916 whole entry, looked up): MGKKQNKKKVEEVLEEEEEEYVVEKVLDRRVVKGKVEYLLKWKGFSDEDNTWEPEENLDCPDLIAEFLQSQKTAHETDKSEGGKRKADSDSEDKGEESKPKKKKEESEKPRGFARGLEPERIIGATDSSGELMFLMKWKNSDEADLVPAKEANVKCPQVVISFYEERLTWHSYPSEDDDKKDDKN
inactive: [1] 0.003 | [2] 0.026 | [3] 0.023 | [4] -0.003 | [5] 0.031

CHD3 isoform 3 (UniProt Q12873)
inactive: [1] -0.104 | [2] 0.038 | [3] 0.069 | [4] -0.038 | [5] 0.087

CA1 (UniProt P00915)
UniProt P00915, sequence (P00915 whole entry, looked up): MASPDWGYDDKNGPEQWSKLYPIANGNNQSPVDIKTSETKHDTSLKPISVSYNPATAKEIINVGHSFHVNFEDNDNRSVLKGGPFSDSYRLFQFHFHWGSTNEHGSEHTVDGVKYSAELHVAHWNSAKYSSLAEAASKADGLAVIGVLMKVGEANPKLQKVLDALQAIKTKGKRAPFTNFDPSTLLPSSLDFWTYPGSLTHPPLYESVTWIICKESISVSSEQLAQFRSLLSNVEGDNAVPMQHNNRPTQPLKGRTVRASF
inactive: [1] -0.007 | [2] 0.039 | [3] 0.019 | [4] 0.007 | [5] 0.018
